Reference: PubChem BioAssay (NCATS)
Inconclusive results are not listed. A call without a number means that no potency is given here. A number with no mark means an inactive call. Calls of active or inactive are those of the source. Calls come from the whole dose curve; as a rule, active = well fitted curve in the direction sought with a large enough effect; inconclusive = small, poorly fitted or top-dose-only effect, or another doubt; inactive = no such curve, though single readings can be large; an effect the other way counts as inactive or inconclusive.

Assays:
[1] = target: Rap guanine nucleotide exchange factor 3 (Homo sapiens) (UniProt O95398); experiment: Confirmatory qHTS for antagonist of cAMP-regulated guanine nucleotide exchange factor 3 (EPAC1) (AID 1645880); conditions: EPAC1 Rap1B-BODIPY-GDP exchange, fluorescence; activity, negative = inhibition: at 115 µM (top of the series); note: nearly all actives have a fitted effect of over 55% in size
How it was run: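 Released BODIPY-GDP fluoresces less than Rap1-bound BODIPY-GDP; the signal is followed at 480/540 nm at 5-min intervals over 30 min, after 5 min at room temperature. Reactions contain 100 nM EPAC1, 250 nM RAP1B-BODIPY-GDP and 50 uM GDP; results are normalized to ATA and DMSO.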

[2] = target: Rap guanine nucleotide exchange factor 3 (Homo sapiens) (UniProt O95398); experiment: Confirmatory qHTS for agonist of cAMP-regulated guanine nucleotide exchange factor 3 (EPAC1) (AID 1645881); note: nearly all actives have a fitted effect of over 75% in size;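 for activation: EPAC1 catalysed release of BODIPY-GDP from Rap1B seen as fluorescence loss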
[3] = target: Rap guanine nucleotide exchange factor 4 (Homo sapiens) (UniProt Q8WZA2); experiment: Confirmatory qHTS for agonist of cAMP-regulated guanine nucleotide exchange factor 4 (EPAC2) (AID 1645884);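 note: nucleotide exchange releases bodipy-GDP from Rap1 and this lowers its fluorescence; nearly all actives have a fitted effect of over 65% in size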
[4] = target: Rap guanine nucleotide exchange factor 4 (Homo sapiens) (UniProt Q8WZA2); experiment: Confirmatory qHTS for antagonist of cAMP-regulated guanine nucleotide exchange factor 4 (EPAC2) (AID 1645885); note: nearly all actives have a fitted effect of over 25% in size
[5] = target: Rap guanine nucleotide exchange factor 3 (Homo sapiens) (UniProt O95398); experiment: Counterscreen qHTS for agonist of cAMP-regulated guanine nucleotide exchange factor 3 (EPAC1) (AID 1645889); note: nearly all actives have a fitted effect of over 40% in size
How it was run: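 Measured: fluorescence of BODIPY-GDP bound to Rap1B, which falls as exchange proceeds. Conditions include 50 uM competing GDP, 5 and 30 min reads, and a later cAMP challenge for antagonist detection.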
Potency is the fitted concentration of half-maximal effect.

Sequence of Rap guanine nucleotide exchange factor 4 (Homo sapiens) (Q8WZA2 whole entry, looked up): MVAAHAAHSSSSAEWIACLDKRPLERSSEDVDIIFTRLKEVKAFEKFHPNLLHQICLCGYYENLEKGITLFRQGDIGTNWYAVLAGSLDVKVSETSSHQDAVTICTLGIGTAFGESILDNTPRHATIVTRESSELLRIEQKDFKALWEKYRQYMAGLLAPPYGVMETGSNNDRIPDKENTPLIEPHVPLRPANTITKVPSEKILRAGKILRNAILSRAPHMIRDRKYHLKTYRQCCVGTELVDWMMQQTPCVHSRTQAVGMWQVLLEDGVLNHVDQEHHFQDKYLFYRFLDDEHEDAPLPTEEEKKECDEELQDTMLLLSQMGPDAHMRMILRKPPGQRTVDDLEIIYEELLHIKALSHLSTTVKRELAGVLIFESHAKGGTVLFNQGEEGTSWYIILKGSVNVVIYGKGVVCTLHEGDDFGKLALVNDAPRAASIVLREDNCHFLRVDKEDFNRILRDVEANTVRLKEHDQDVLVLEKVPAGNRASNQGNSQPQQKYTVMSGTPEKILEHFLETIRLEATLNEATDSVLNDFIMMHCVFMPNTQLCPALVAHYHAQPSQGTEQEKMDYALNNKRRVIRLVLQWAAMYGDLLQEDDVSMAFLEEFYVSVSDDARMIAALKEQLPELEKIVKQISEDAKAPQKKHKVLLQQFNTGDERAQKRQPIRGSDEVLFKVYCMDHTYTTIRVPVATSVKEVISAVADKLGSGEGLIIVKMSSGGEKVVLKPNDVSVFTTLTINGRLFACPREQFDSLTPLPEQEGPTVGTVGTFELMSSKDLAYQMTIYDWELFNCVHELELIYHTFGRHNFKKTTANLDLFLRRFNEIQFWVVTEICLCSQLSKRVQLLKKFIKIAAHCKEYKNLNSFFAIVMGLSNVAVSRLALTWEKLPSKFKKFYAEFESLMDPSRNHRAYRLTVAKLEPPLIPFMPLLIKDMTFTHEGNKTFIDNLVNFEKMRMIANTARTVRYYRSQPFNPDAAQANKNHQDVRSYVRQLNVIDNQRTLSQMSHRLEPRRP
Sequence of Rap guanine nucleotide exchange factor 3 (Homo sapiens) (O95398 whole entry, looked up): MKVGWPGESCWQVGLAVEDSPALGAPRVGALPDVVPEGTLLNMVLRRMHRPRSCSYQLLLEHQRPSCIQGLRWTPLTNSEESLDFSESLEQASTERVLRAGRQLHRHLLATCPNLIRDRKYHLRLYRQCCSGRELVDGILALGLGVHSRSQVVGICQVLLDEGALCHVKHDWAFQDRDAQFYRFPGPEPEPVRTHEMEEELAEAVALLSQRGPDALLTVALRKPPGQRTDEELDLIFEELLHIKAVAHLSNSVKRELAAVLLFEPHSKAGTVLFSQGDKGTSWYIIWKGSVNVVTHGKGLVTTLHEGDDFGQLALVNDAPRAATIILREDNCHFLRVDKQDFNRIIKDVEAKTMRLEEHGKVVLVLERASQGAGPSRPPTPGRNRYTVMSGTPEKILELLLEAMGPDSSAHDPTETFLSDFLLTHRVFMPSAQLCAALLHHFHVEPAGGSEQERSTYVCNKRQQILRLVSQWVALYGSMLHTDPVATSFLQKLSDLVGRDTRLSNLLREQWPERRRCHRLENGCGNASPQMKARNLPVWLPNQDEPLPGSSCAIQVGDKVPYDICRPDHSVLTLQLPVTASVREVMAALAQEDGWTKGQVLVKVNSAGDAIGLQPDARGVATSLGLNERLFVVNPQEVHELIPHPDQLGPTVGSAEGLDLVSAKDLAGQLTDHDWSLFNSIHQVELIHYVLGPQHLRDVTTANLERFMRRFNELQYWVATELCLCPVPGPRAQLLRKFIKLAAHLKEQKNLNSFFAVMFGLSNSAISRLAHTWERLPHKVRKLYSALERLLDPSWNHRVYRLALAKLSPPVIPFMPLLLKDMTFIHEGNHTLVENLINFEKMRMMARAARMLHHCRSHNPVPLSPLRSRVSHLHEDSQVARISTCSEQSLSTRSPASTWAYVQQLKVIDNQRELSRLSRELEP

SMILES	Potency [1]	Potency [2]	activation [3]	Potency [4]	activation [5]	Potency [3]	Potency [5]	outcome [4]
COc1ccc(N2CCOCC2)c(NC(=O)c2cccc3ccccc23)c1	inactive	inactive	5.58% [at 17.1 µM, percent relative to cAMP agonist control]	inactive	22.6% [at 30.8 µM]			
Nc1ncc(Br)cc1S(=O)(=O)Nc1cc(C(F)(F)F)cc(C(F)(F)F)c1	75.7 µM (active)	inactive		inactive		inactive	inactive	
Cn1cc([C@]2(O)C(=O)Nc3ccc(OC(F)(F)F)cc32)c2ccccc21	inactive	inactive	14.8% [at 17.1 µM, percent relative to cAMP agonist control]	inactive	32.2% [at 30.8 µM]			
CCN1CCc2c(sc(NC(=O)c3ccc(S(=O)(=O)N4CCCCCC4)cc3)c2C(=O)NC)C1	inactive	inactive		inactive		inactive	inactive	
CN1CCN(C2=CC3=CC(=C(C#N)C#N)CCC3CC2)CC1 (stereo not given)	inactive	44.7 µM (active)		6.75 µM (active)		56.2 µM (active)	14.1 µM (active)	
O=C1OC(c2ccccc2)Sc2ccccc21 (stereo not given)	inactive	inactive	4.47% [at 17.1 µM, percent relative to cAMP agonist control]	inactive	-3.76% [at 30.8 µM]			
Cn1cc(C(CO)Cc2ccccc2)c2ccccc21 (stereo not given)	inactive	inactive	4.77% [at 17.1 µM, percent relative to cAMP agonist control]	inactive	2.04% [at 30.8 µM]			
CCC(=O)N1c2ccc(S(=O)(=O)NCCc3ccc(C)cc3)cc2CC1C (stereo not given)	inactive	inactive		inactive		inactive	inactive	
COc1ccc(CCNc2oc(-c3ccc(C)cc3)nc2C#N)cc1OC	inactive	inactive	5.59% [at 17.1 µM, percent relative to cAMP agonist control]	inactive	26.9% [at 30.8 µM]			
Cc1ccc2oc(=O)c(/C=C(\O)c3cccs3)nc2c1	inactive	100 µM (active)		23.9 µM (active)		89.1 µM (active)	39.8 µM (active)	
CC(C)c1ccc(NC(=O)COC(=O)C2=COCCO2)cc1	inactive	inactive	-5.53% [at 17.1 µM, percent relative to cAMP agonist control]	inactive	17.9% [at 30.8 µM]			
CC(=O)c1cc(CC(=O)N2CCc3c([nH]c4ccccc34)C2c2ccccn2)cs1 (stereo not given)	inactive	inactive		inactive		inactive	inactive	
C=CCn1cc(C(=O)NCCCOC)c(=O)c2cc(S(=O)(=O)N(CC)CC)ccc21	inactive	inactive		inactive		inactive	inactive	
CCCCCn1c(CCNC(=O)c2cccc(C)c2)nc2ccccc21	inactive	inactive		inactive		inactive	inactive	
CCCCn1c(CNC(=O)C23CC4CC(CC(C4)C2)C3)nnc1SCC(=O)Nc1ccc(F)cc1	inactive	inactive				inactive	inactive	inactive [at 12.7 µM]
O=C1/C(=C/c2ccc(O)c(O)c2)SC(=S)N1Nc1ccccc1	16.9 µM (active)	inactive		inactive		inactive	inactive	
Cc1cc(Nc2ncc(Cl)cc2Cl)n(-c2ccccc2C)n1	inactive	inactive		16.9 µM (active)		inactive	inactive	
C=CCN(CC=C)C(=O)COn1nnc2ccc(S(=O)(=O)N3CCOCC3)cc21	inactive	inactive		inactive		inactive	inactive	
CCn1c(O)c(/C=N/N=C/c2ccc(OC)cc2)c2cc(C3=NNC(=O)CC3)ccc21	inactive	89.1 µM (active)		inactive		100 µM (active)	inactive	
CCOc1nc(C)cc(C)c1S(=O)(=O)c1cccc(Cl)c1	inactive	inactive		19 µM (active)		inactive	inactive	
C/C=C/C(=O)Nc1cccc(C2=NOC3(C2)C[C@@H](C(N)=O)N(C(=O)/C(C)=C/C)C3)c1 (stereo not given in full)	inactive	inactive		inactive		inactive	inactive	
C=CCn1c(SCC(=O)NC(N)=O)nnc1-c1cc2c(s1)CCC(CC)C2 (stereo not given)	inactive	inactive		inactive		inactive	inactive	
CCOC(=O)N1c2ccccc2Sc2ccccc21	inactive	inactive	4.1% [at 17.1 µM, percent relative to cAMP agonist control]	inactive	15.6% [at 30.8 µM]			
COc1cc(NC(=O)c2ccnc(N)c2)cc(C(=O)Nc2cccc(C(F)(F)F)c2)c1	42.6 µM (active)	inactive		inactive		inactive	inactive	
CC[C@]12c3[nH]c4cc(-c5ccco5)ccc4c3CCN1C(=O)[C@@H](CC(=O)NCCCOC)C[C@@H]2C(=O)N1CCN(C(=O)C2CC2)CC1	inactive	inactive	9.39% [at 17.1 µM, percent relative to cAMP agonist control]	inactive	-1.13% [at 30.8 µM]			
